Experimental data reported in PubChem BioAssay.
Calls of active or inactive are those of the source. Unless noted, no rule for the calls is given here.

Key:
[1] = test system: Wnt5a (protein binding on small-molecule microarray); assay: small molecules binding Wnt5a protein – biophysical, small-molecule microarray, 635/667 nm fluorescence, primary screen (AID 1142); conditions: 635 nm fluorescence, higher = more signal;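 also: fluorescence read at 667 nm with signal to noise per printed feature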
[2] = ATP-based viability of Huh7 replicon cells – cell-based, CellTiter-Glo luminescence, basal, 48 h, cytotoxicity control for HCV replication inhibitor project, primary screen (AID 1143); conditions: higher = more signal, called active from +8 up or from −8 down;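 also: Huh7 hepatoma cells carrying a hepatitis C replication reporter with no stimulus; test concentration not given here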
[3] = Pseudomonas biofilm growth suppression – PAO1 strain, BacTiter-Glo luminescence, LB-PBS, primary screen (AID 1144); conditions: P. aeruginosa PAO1 biofilm, 12 h, higher = more signal
[4] = basal CRE-LacZ reporter activity in PC12 – cell-based, unstimulated, primary screen (AID 1145); conditions: no forskolin, luminescence, 4.5 h, higher = more signal, called active from +8 up or from −8 down
[5] = forskolin-driven CRE-LacZ activity in PC12 – cell-based, CRE-LacZ reporter, forskolin-stimulated, primary screen (AID 1146); conditions: luminescence, 4.5 h, higher = more signal, called active from +8 up or from −8 down;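 also: PC12 cells with 6xCRE LacZ reporter stimulated by forskolin 10 µM; beta-galactosidase reporter signal reflecting CREB driven transcription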
[6] = target: Streptavidin (Streptomyces avidinii) (UniProt P22629); assay: compounds binding control protein streptavidin – biophysical, small-molecule microarray, 635/667 nm fluorescence, artefact control for SMM compound annotation, primary screen (AID 1147); conditions: higher = more signal;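 also: signal reflects streptavidin binding to arrayed compounds as a control protein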
Sequence of Streptavidin (Streptomyces avidinii) (P22629 whole entry, looked up): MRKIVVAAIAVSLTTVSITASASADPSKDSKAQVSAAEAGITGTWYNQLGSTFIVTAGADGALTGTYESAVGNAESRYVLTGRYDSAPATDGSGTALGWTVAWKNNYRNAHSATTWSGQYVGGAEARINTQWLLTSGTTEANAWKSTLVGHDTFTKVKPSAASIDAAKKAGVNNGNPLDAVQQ

[7] = probe aInhba binding on compound microarray – biochemical, small-molecule microarray, 635/667 nm fluorescence, primary screen (AID 1148); conditions: higher = more signal;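 also: score merges 667nm spot fluorescence with signal-to-noise for antibody binding to printed compounds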
[8] = target: Torsin-1A (Homo sapiens) (UniProt O14656); assay: TOR1A wild-type binding on microarray – cell lysate, small-molecule microarray, lysate, 635/667 nm, primary screen (AID 1149); conditions: COS7 hTOR1A-WT lysate, 635 nm fluorescence, higher = more signal
Sequence of Torsin-1A (Homo sapiens) (O14656 whole entry, looked up): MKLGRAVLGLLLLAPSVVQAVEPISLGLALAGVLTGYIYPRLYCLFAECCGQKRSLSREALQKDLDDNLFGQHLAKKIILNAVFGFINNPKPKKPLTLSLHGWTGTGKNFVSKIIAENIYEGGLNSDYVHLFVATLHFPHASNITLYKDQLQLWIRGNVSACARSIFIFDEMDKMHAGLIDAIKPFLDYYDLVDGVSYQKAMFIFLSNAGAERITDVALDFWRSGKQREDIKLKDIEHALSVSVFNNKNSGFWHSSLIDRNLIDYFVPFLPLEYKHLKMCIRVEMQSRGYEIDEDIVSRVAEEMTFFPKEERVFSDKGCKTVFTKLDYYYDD

[9] = target: Torsin-1A (Homo sapiens) (UniProt O14656); assay: torsin A mutant lysate binding on microarrays – cell lysate, small-molecule microarray, COS7 lysate, 635/667 nm fluorescence, primary screen (AID 1150); conditions: COS7 hTOR1A mutant lysate, 635 nm fluorescence, higher = more signal;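 also: score pools 667 nm emission and signal to noise measuring lysate protein binding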
[10] = test system: Sonic hedgehog protein (Shh); assay: Sonic hedgehog microarray binding compounds – biochemical, small-molecule microarray, 635/667 nm fluorescence, primary screen (AID 1151); conditions: 635 nm fluorescence, higher = more signal;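 also: Shh protein binding to compounds spotted on small-molecule microarray slides; score combines spot fluorescence intensity with signal-to-noise across triplicate slides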
[11] = optical density shifts of acrAB sulA E. coli – strain DRC41, OD650, 48 h, E. coli filamentation inducer project, primary screen (AID 1152); conditions: higher = more signal, called active from +8 up or from −8 down;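 also: E. coli MC1000 strain DRC41 lacking acrAB efflux pump and sulA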
[12] = probe aLefty1 binding on compound microarray – biochemical, small-molecule microarray, 635/667 nm fluorescence, primary screen (AID 1153); conditions: higher = more signal;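 also: score merges spot fluorescence with signal-to-noise ratio from the scanned slide images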
[13] = plasmodial surface anion channel blockers, osmotic lysis – cell-based, P. falciparum Indochina, OD700, 1 h, primary screen (AID 1154); conditions: P. falciparum Indochina infected RBC osmotic lysis, higher = more signal, called active from +8 up or from −8 down
[14] = plasmodial surface anion channel blockers, osmotic lysis – cell-based, P. falciparum Indochina, OD700, 2 h, primary screen (AID 1155);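 also: lysis reports solute entry through the parasite surface anion channel PSAC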; conditions: P. falciparum Indochina infected erythrocytes, higher = more signal, called active from +8 up or from −8 down
[15] = changes in parasitized red cell lysis, either direction – P. falciparum Indochina, OD700, 3 h, PSAC antagonist project, primary screen (AID 1156); conditions: P. falciparum-infected erythrocytes, osmotic lysis, higher = more signal, called active from +8 up or from −8 down
[16] = plasmodial surface anion channel blockers, osmotic lysis – cell-based, P. falciparum Indochina, OD700, 18 h, primary screen (AID 1157); conditions: P. falciparum Indochina infected erythrocytes, osmotic lysis OD700, 18 h; higher = more signal, called active from +8 up or from −8 down
[17] = S6 kinase pathway phospho-S6 level changes – cell-based, A549, cytoblot, luminescence, serum-stimulated, primary screen (AID 1158); conditions: 5 h, higher = more signal;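 also: serum-stimulated A549 lung adenocarcinoma cells; signal is phosphorylated S6 detected by cytoblot immunostaining with HRP secondary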
[18] = target: NADPH oxidase 2 (Homo sapiens) (UniProt P04839); assay: compounds shifting NOX2 Amplex Red fluorescence – cell-based, HEK293-NOX2, PMA-stimulated, NOX inhibitor project, primary screen (AID 1159); conditions: 45 min, higher = more signal, called active from +8 up or from −8 down; also: test concentration not given here
Sequence of NADPH oxidase 2 (Homo sapiens) (P04839 whole entry, looked up): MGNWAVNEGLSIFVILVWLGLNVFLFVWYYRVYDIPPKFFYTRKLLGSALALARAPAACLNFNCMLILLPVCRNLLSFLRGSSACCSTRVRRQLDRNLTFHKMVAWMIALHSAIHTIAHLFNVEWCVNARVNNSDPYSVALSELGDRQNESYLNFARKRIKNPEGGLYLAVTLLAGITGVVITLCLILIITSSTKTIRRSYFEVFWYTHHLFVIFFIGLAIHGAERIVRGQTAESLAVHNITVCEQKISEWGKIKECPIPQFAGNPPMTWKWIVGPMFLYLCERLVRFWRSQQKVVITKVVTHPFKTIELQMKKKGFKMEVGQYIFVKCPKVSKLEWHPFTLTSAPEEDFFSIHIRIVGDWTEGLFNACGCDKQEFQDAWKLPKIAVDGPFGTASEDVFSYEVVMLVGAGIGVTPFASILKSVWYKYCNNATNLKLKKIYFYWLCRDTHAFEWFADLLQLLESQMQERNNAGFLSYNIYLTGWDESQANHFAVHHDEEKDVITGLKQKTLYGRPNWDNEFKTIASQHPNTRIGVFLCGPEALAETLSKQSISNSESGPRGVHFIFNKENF

[19] = target: NADPH oxidase 4 (Homo sapiens) (UniProt Q9NPH5); assay: compounds shifting NOX4 Amplex Red fluorescence – cell-based, HEK293-NOX4, tetracycline-induced, NOX inhibitor project, primary screen (AID 1160); conditions: HEK293-NOX4, Amplex Red H2O2 fluorescence, 45 min; higher = more signal, called active from +8 up or from −8 down
Sequence of NADPH oxidase 4 (Homo sapiens) (Q9NPH5 whole entry, looked up): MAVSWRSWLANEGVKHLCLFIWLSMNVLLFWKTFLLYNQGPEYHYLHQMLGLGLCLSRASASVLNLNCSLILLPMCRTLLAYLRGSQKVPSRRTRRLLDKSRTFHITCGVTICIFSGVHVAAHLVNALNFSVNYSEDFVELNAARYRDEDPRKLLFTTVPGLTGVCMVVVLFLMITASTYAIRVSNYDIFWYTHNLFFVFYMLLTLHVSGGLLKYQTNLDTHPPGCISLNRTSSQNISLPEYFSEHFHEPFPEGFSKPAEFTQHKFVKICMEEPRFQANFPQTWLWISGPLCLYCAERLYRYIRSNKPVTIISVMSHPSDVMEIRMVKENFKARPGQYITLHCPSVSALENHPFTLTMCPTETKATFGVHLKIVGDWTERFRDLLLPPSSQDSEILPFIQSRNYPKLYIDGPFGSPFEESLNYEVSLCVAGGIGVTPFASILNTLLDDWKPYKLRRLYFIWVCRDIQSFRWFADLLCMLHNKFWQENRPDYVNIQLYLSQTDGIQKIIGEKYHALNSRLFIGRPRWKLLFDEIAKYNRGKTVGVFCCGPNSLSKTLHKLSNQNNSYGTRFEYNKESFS

[20] = target: NADPH oxidase 5 (Homo sapiens) (UniProt Q96PH1); assay: compounds shifting NOX5 Amplex Red fluorescence – cell-based, HEK293-NOX5, NOX inhibitor project, primary screen (AID 1161); conditions: HEK293-NOX5, ionomycin, 45 min, higher = more signal
Sequence of NADPH oxidase 5 (Homo sapiens) (Q96PH1 whole entry, looked up): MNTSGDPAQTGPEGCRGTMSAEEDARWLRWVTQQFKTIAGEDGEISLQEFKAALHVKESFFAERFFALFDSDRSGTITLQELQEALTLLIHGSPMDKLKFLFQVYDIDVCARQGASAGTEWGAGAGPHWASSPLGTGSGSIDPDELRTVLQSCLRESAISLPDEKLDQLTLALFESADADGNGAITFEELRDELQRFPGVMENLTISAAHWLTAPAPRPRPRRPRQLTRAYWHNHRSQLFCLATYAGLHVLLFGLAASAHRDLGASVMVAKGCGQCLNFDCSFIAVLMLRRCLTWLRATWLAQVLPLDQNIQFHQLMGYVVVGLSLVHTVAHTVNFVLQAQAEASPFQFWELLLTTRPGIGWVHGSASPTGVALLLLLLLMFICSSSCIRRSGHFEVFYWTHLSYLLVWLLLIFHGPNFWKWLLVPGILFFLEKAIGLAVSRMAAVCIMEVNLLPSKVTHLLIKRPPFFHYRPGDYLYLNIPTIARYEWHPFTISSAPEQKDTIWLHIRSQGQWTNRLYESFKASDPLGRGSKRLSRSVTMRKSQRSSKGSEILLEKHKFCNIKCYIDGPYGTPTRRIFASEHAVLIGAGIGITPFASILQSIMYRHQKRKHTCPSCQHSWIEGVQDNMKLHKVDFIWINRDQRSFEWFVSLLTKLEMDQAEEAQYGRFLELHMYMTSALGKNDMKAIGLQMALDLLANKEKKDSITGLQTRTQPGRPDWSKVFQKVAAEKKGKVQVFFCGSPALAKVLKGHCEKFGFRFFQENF

Structure (SMILES)	composite z-score [1]	z-score [2]	z-score [3]	z-score [4]	z-score [5]	composite z-score [6]	composite z-score [7]	composite z-score [8]	composite z-score [9]	composite z-score [10]	z-score [11]	composite z-score [12]	z-score [13]	z-score [14]	z-score [15]	z-score [16]	z-score [17]	z-score [18]	z-score [19]	z-score [20]
CO[C@H]1O[C@H](CO)[C@@H](OC(=O)Nc2ccc(Oc3ccccc3)cc2)[C@H](OC(=O)Nc2ccc3c(c2)OCO3)[C@@H]1OC(=O)Nc1ccc2c(c1)OCO2	1.31	-2.74 (inactive)	-0.168 (inactive)	0.502 (inactive)	-0.917 (inactive)	0.894	0.415	0.626	1.58	1.66	0.599 (inactive)	0.0751	12.3 (active)	2.93 (inactive)	0.403 (inactive)	1.7 (inactive)	0.377	1.24 (inactive)	-0.397 (inactive)	-0.967
CC(=CC1CCCCC1)[C@@H](NC(=O)c1cccnc1)c1ccc(-c2ccccc2)cc1	-0.444	-2.65 (inactive)	0.477 (inactive)	1.34 (inactive)	1.24 (inactive)	0.0816	-0.0986	-0.77	-0.278	-0.683	-2.67 (inactive)	0.188	1.85 (inactive)	0.943 (inactive)	-0.0465 (inactive)	0.348 (inactive)	-0.849	-1.27 (inactive)	-2.55 (inactive)	-0.0302
NCCCCCNC(=O)[C@H]1C[C@H]2C(=O)N[C@@H](Cc3ccccc3)C(=O)N2[C@H]1c1cccc(OCCO)c1	-0.0768	-0.535 (inactive)	-0.2 (inactive)	1.49 (inactive)	-0.389 (inactive)	0.951	0.205	0.5	0.71	0.102	0.545 (inactive)	1.17	3.99 (inactive)	0.812 (inactive)	-0.685 (inactive)	0.325 (inactive)	-0.136	1.38 (inactive)	0.875 (inactive)	0.434
C=CCC(OC(C)=O)[C@@H]1[C@@H](N(Cc2ccc(-c3cccc(C(F)(F)F)c3)o2)C(=O)Cc2ccc(OC)cc2)c2cc(OCCCO)ccc2N1C(=O)c1ccc2ccccc2c1 (stereo not given in full)	-0.301	-1.54 (inactive)	-1 (inactive)	-0.0247 (inactive)	1.52 (inactive)	-0.445	-0.128	-2.27	0.168	0.804	0.0395 (inactive)	0.0191	1.35 (inactive)	1.01 (inactive)	2.68 (inactive)	0.898 (inactive)	0.388	-2.68 (inactive)	-1.99 (inactive)	-1.9
